# High-throughput results: PubChem, ICCB-Longwood Screening Facility, Harvard Medical School
# Shown is part of a subset that was picked to be rich in hits.
# Vaccinia pol inh: inhibitors of vaccinia virus processive DNA synthesis (E9 polymerase). AID 493162. 0.94% of 46,000 active. normalized absorbance, % (test concentration not listed). in vitro processive DNA synthesis, absorbance read-out; stronger effect = lower value; in the data active = normalized absorbance mostly below about 85%, no sharp cut-off; inactive = mostly above about 86%
# * marks the source's active call; other numbers are inactive results.
SMILES,Vaccinia pol inh
COc1cc2cc3c4c(cc(OC)c(OC)c4c2cc1OC)CCN3C,66*
CCOc1cccc2sc(NC(=O)CC)nc12,87*
O=C(O)CN(CC(=O)O)c1ccc(Cl)cc1,93
Cc1c(C)n(CC(O)CNC2CCCCC2)c2ccccc12 (stereo not drawn),100
CC(C)C(=O)Nc1nnc(-c2ccc(Cl)cc2)s1,100
N=C1c2ccccc2CN1c1ccc2c(c1)OCCO2,104
COc1ccc(C=Nc2ccccc2)cc1,101
O=C(CC1COc2ccccc2O1)Oc1ccccc1 (stereo not drawn),89
Cc1cccc2c1-c1sc(C(=O)NCCN3CCN(c4cccc(Cl)c4)CC3)cc1CO2,100
CC(C)(C)NC(=O)N1CCN(c2nc(-c3ccccc3)ns2)CC1,66*
Cn1c(-c2ccc3ccccc3n2)[n+](C)c2ccccc21,100
c1ccc(COc2ccc(C3SCCS3)cc2)cc1,99
COc1ccccc1/C=C1\SC(=S)N(c2ccccc2)C1=O,100
Cc1cc(C(F)(F)F)nc(SCCNC(=O)Cc2ccc(F)cc2)n1,86
COc1ccc2c(ccc(/C=C3\Sc4ccccc4N3C)[n+]2C)c1,20*
NS(=O)(=O)c1ccc2nc(NC(=O)C3CCCCC3)sc2c1,99
COC(CNC(=O)c1ccc2c(c1)N(Cc1ccc(Cl)cc1)CCS2)OC,94
O=S(=O)(c1ccc(F)cc1F)n1nccc1-c1ccc(-c2ccc(F)cc2F)o1,100
NS(=O)(=O)c1ccc2c3c(cccc13)C(=O)N2,96
CN(C)Cc1cc2ccccc2[nH]1,100
O=C(OCc1ccc(Cl)cc1Cl)C1CCC1,97
N#C/C(=C/c1cccc(Oc2ncccn2)c1)c1ccccc1F,107
O=C(O)c1cc2ccc3cccc4ccc(c1)c2c34,77*
CCCCc1cc2c(=O)c(-c3ccccn3)coc2cc1O,98
Cc1c(C(=O)O)cc(-c2ccccc2)n1CCSCc1c(F)cccc1Cl,82*
SMILES,Vaccinia pol inh
CN(C)CC(O)Cn1c2ccc(Br)cc2c2cc(Br)ccc21 (stereo not drawn),27*
O=C(NCCCN1CCCCC1)c1cc(Sc2ccc(F)cc2)nc2ccccc12,101
Cc1ccc(O)c(C(N)(C(F)(F)F)C(F)(F)F)c1,102
Cc1ccc(C(=O)c2cccs2)s1,99
Nc1c(-c2ccccc2)cnn1-c1ccc2c(C(F)(F)F)cc(C(F)(F)F)nc2n1,101
CC(C)c1nnc(NC(=O)c2c(F)cccc2F)s1,101
CC(C)OC(C)n1cccc1-c1ccccc1 (stereo not drawn),100
COc1ccc(-c2cc(=Nc3ccc(OC)c(OC)c3)c3ccccc3o2)cc1,94
c1ccc(-c2cn3c4ccccc4n(CCN4CCCCC4)c3n2)cc1,59*
CCc1ccc2oc(-c3ccc(OC)cc3)cc(=NCC(=O)O)c2c1,96
Cc1ccccc1NC(=O)Nc1sc(NS(=O)(=O)c2ccccc2)nc1C,96
Cc1ccc(N)c(C(O)(C(F)(F)F)C(F)(F)F)c1,102
O=C(/C=C/c1ccco1)/C=C/c1ccco1,8.6*
Cc1cc(NCCN2CCCCC2)c2ccc3ccccc3c2n1,22*
Cc1nn(C)c2nc(C(F)(F)F)cc(C(F)(F)F)c12,96
CCOC(=O)c1cnc2c(ccc3ccccc32)c1NCC(C)C,100
CN=S(=O)(Nc1ccccc1)c1ccc(C)cc1 (stereo not drawn),101
CCN(CC)CC(O)COc1ccc(NC(C)=O)cc1 (stereo not drawn),107
Cc1c(C(=O)NC(=S)Nc2ccc(N3CCOCC3)cc2)oc2ccccc12,100
COc1cc(OC)cc(C2=NC(C)(C)CO2)c1,100
O=c1c2nnn(Cc3ccc(F)cc3)c2ncn1Cc1ccc(F)cc1,69*
CC(C)/C=c1/[nH]c(=O)/c(=C/c2ccccc2)[nH]c1=O,100
CC(C)(C)c1nnc(N)s1,97
N=C(N)SCc1ccccc1,96
COC(=O)c1c(-c2ccc(C)c(C)c2)csc1NC(=O)C1CCCCC1C(=O)O (stereo not drawn),100
SMILES,Vaccinia pol inh
CCn1c2ccccc2n2cc(-c3ccccc3)nc12,94
O=C1OC(c2ccccc2Cl)=N/C1=C/c1ccco1,91
CCCSc1ncnc2sc3c(c12)CCCC3,101
Cc1nn(C(C)(C)C)c(OC(=O)c2ccccc2)c1Sc1ccccc1,88
CC(=O)Nc1ccc(SC(F)(F)F)cc1,93
Cc1ccc(C)n1CCc1c[nH]c2ccccc12,107
Fc1ccc2nc(Nc3nc4ccc(F)cc4s3)sc2c1,96
CC(=O)Nc1ccc(NC(=O)Cn2cnc3c(oc4ccccc43)c2=O)cc1,100
COc1ccc(CC(=O)N2c3ccccc3CCc3ccccc32)cc1,100
